Reference: PubChem BioAssay AID1851 (National Center for Advancing Translational Sciences (NCATS), 2009)
About 5,100 (32%) of roughly 16,000 compounds were called active. Another 25% or so got no clear call; they are omitted. Calls follow the shape of the dose curve; as a rule, active = well fitted curve in the direction sought with a large enough effect; inconclusive = small, poorly fitted or top-dose-only effect, or effect the other way; inactive = no such curve, though single readings can be large or run the other way. The list shows a part of the results. Peptide text beside a SMILES is read from it.
% is scaled to controls: 0 for no effect and ±100 for the full control effect.

The molecules below were run against Cytochrome P450 3A4 (Homo sapiens) (UniProt P08684) (assay: Cytochrome panel assay with activity outcomes). Settings: recombinant CYP, pro-luciferin dealkylation, luminescence, p450-cyp3a4; series mostly up to 57.1 µM; activity, negative = inhibition: at the top concentration.
Chain of Cytochrome P450 3A4 (Homo sapiens) (P08684 whole entry, looked up): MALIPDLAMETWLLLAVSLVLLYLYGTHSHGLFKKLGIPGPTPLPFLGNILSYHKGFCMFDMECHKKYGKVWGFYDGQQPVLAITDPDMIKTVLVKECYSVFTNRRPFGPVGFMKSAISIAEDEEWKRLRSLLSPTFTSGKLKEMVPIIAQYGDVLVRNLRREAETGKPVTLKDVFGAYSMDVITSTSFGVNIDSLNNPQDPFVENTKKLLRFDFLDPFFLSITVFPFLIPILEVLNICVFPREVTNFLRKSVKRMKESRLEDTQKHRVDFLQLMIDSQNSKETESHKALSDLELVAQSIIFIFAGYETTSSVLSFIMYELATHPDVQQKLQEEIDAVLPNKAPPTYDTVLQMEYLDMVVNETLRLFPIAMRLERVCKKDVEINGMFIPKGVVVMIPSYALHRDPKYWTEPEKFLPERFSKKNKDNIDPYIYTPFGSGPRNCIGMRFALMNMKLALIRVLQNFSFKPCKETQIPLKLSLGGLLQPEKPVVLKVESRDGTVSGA
In the case of Cc1ccccc1NC(=S)NN1CCN(C)CC1, the “activity, negative = inhibition” value is reported as 10.1% (inactive).
For Cc1ccc(S(=O)(=O)Oc2ccc(C3C4=C(CCCC4=O)OC4=C3C(=O)CCC4)cc2)cc1, the AC50 was 6.31 µM (active).
For Cc1ccccc1-c1nc(NC2CC2)c2ccccc2n1, the AC50 was 3.98 µM (active).
For CCOC(=O)Cn1c(=O)oc2cc(S(=O)(=O)NCCc3ccc(OCC)c(OCC)c3)ccc21, the AC50 was 12.6 µM (active).
N#[N+]c1ccc(Nc2ccccc2)cc1 was tested, and the activity, negative = inhibition was -10.9% [at 11.4 µM] (inactive).
Cc1ccc(S(=O)(=O)N/N=C/c2ccc(OC3CSC3)cc2)cc1 was tested, and the activity, negative = inhibition was -21.9% [at 2.29 µM] (inactive).
O=C(NCCc1cccs1)C1CC(c2c(Cl)cccc2Cl)=NO1 (stereo not given) was tested, and the activity, negative = inhibition was -24.1% [at 2.29 µM] (inactive).
O=C(N=NC(=O)c1ccc2c(O)n(C3CCCCC3)c(O)c2c1)c1cccnc1 was tested, and the AC50 was 11.2 µM (active).
For C#CCOC(=O)Nc1ccc(=O)n(Cc2c(Cl)cccc2Cl)c1, the “activity, negative = inhibition” value was -1.17% (inactive).
With Cc1ccc(Oc2nn[nH]n2)cc1 the “activity, negative = inhibition” value was 0.361% (inactive).
In the case of Cn1cccc1C(=O)N1CCC2(CCN(Cc3ccccc3)CC2)CC1, the “activity, negative = inhibition” value is reported as -3.29% (inactive).
For Cc1cc(C(=O)CSc2nnc(N)s2)c(C)n1CCc1ccc(F)cc1, the AC50 was 0.316 µM (active).
With O=S1(=O)C=C(Oc2ccc3ccccc3c2)c2ccccc21 the “activity, negative = inhibition” value was 0.516% (inactive).
O=C(O)[C@H]1CCCC[C@@H]1C(=O)Nc1nc2ccccc2[nH]1 was tested, and the activity, negative = inhibition was -6.18% [at 11.4 µM] (inactive).
Cc1cnc(CNc2ncnc3ccc(-c4ccccc4CN(C)C)cc23)cn1 was tested, and the “activity, negative = inhibition” value was -33.4% (inactive).
With Cc1ccccc1NC(=O)/C(=C/c1ccccc1)c1ccccc1 the activity, negative = inhibition was 12.5% [at 11.4 µM] (inactive).
For CCOC(=O)c1cc2sc(C)cc2n1CCCN1C(=O)c2ccccc2C1=O, the AC50 was 3.16 µM (active).
For COc1cc(S(C)=O)ccc1-c1nc2ncccc2[nH]1 (stereo not given), the activity, negative = inhibition was -7.54% [at 25.6 µM] (inactive).
With O=c1c2ccccc2c(-c2ccccc2)nn1-c1ccc(Cl)c(Cl)c1 the “activity, negative = inhibition” value was -18.1% (inactive).
With CCNC(=S)NNC(=O)CCn1c2ccccc2c2ccccc21 the AC50 was 4.47 µM (active).
With O=C(O)CCCCCn1c(SCC(=O)N2CCCC2)nc2ccsc2c1=O the “activity, negative = inhibition” value was -2.61% (inactive).
O=S(=O)(O)c1nc2ccccc2n1Cc1ccccc1 was tested, and the “activity, negative = inhibition” value was -3.58% (inactive).
With O=C(Nc1cc(C(=O)Nc2ccc(S(=O)(=O)O)cc2S(=O)(=O)O)cc(C(=O)Nc2ccc(S(=O)(=O)O)cc2S(=O)(=O)O)c1)Nc1cc(C(=O)Nc2ccc(S(=O)(=O)O)cc2S(=O)(=O)O)cc(C(=O)Nc2ccc(S(=O)(=O)O)cc2S(=O)(=O)O)c1 the “activity, negative = inhibition” value was -3.85% (inactive).
For Cc1ccc(-n2c(=O)c3sccc3n(CC(=O)NCc3ccco3)c2=O)cc1F, the “activity, negative = inhibition” value was -1.5% (inactive).
In the case of CC(C)=NO[C@@H](C)c1cn([C@@H]2COC[C@@H]2O)nn1, the activity, negative = inhibition is reported as -6.38% [at 11.4 µM] (inactive).
With Cn1cccc1C(=O)N1CCC[C@@]2(CCN(c3cccc(-c4ccccc4)c3)C2)C1 the AC50 was 7.94 µM (active).
With O=c1cnc2cnc(N3CCNCC3)nc2n1Cc1ccc(F)cc1 the AC50 was 7.94 µM (active).
N=C(N)SCCCN was tested, and the activity, negative = inhibition was -9.75% [at 11.4 µM] (inactive).
CCN1CCN(Cc2ccc(NC(=O)Nc3cccs3)cc2)CC1 was tested, and the “activity, negative = inhibition” value was -16.6% (inactive).
With CCOC(=O)CC1NC(=O)c2ccccc21 (stereo not given) the “activity, negative = inhibition” value was 6.92% (inactive).
For COC(=O)C(CC(C)C)NC(=O)C(N)Cc1ccccc1 (stereo not drawn) (H-Phe-Leu-OMe; configuration not given here), the AC50 was 14.1 µM (active).
For CCCCCCCCCCCCCCCCCCc1ccc(C(=O)/C=C\C(=O)O)cc1, the AC50 was “inactive”.
CC1=CC(C)(C)Nc2ccc(CSc3ccccc3)cc21 was tested, and the AC50 was 3.98 µM (active).
For NC(=S)N/N=C/c1ccccc1OCc1cccc(Cl)c1, the activity, negative = inhibition was -18.2% [at 2.29 µM] (inactive).
O=C(CSc1ccccc1C(=O)O)NCc1ccco1 was tested, and the “activity, negative = inhibition” value was -4.45% (inactive).
For CCCCNC(=O)C(=O)c1ccccc1NC(C)=O, the “activity, negative = inhibition” value was -7.34% (inactive).
With Cc1ccc(COc2ccc(Br)cc2/C=N/O)cc1 the AC50 was 7.94 µM (active).
For O=C(O)CC[C@@H](C(=O)O)N1C(=O)c2ccccc2C1=O, the activity, negative = inhibition was -3.86% [at 11.4 µM] (inactive).
Nc1cc(Cl)nc(N/N=C/c2ccccc2[N+](=O)[O-])n1 was tested, and the AC50 was 14.1 µM (active).
Cc1cc(Oc2ccc(-c3ccccc3)cc2)nc(N2CCOCC2)n1 was tested, and the “activity, negative = inhibition” value was -13.8% (inactive).
For CC(C)(C)NS(=O)(=O)c1ccc(NC(=O)C(Sc2ccccc2)c2ccccc2)cc1 (stereo not given), the AC50 was 14.1 µM (active).
For COc1ccc(NC(=O)N2CCCC3(CCN(S(C)(=O)=O)CC3)C2)cc1, the AC50 was 31.6 µM (active).
In the case of CC(=O)Nc1ccc(NC(=O)CC2Nc3cccc4cccc(c34)NC2=O)cc1 (stereo not given), the AC50 is reported as 10 µM (active).
With COc1ccccc1-c1nccc(NCc2ccccc2)n1 the AC50 was 15.8 µM (active).
For Cc1ccc(C(=O)N/N=C/c2ccc([N+](=O)[O-])s2)cc1, the “activity, negative = inhibition” value was -26.6% (inactive).
In the case of N[C@](CC1c2ccccc2Oc2ccccc21)(C(=O)O)[C@@H]1C[C@@H]1C(=O)O, the “activity, negative = inhibition” value is reported as -17.2% (inactive).
For COc1ccc(C(=S)Nc2ccccc2)cc1, the AC50 was 31.6 µM (active).
For O=C(NCc1ccccc1)C(c1cccs1)N(Cc1cccs1)C(=O)c1cnccn1 (stereo not given), the AC50 was 0.891 µM (active).
With NS(=O)(=O)c1ccc(NCc2cnc3ccccc3n2)cc1 the activity, negative = inhibition was -7.19% [at 11.4 µM] (inactive).
With O=S(=O)(c1ccc(F)cc1)n1ccc(-c2cnc(-c3ccccc3)s2)n1 the AC50 was 11.2 µM (active).
In the case of COc1ccc(CNc2ncnc3ccc(-c4ccccc4OC)cc23)c(OC)c1, the AC50 is reported as 2 µM (active).
In the case of CCN(C(=O)CSc1nc2cc(C(=O)OC)ccc2c(=O)n1Cc1ccco1)c1cccc(C)c1, the “activity, negative = inhibition” value is reported as 16.4% (inactive).
COCC(=O)N1CCC2(CC1)CCN(C(=O)Nc1ccc(OC)cc1)CC2 was tested, and the “activity, negative = inhibition” value was -9.58% (inactive).
In the case of Cc1ccc(Nc2c([N+](=O)[O-])ccc3c2=NC2(CCCCC2)N=3)cc1, the AC50 is reported as 7.08 µM (active).
With C/C(CCN1CCCCc2nc(C)c(C)cc21)=N\O[C@@H](C)CN1CCCCc2nc(C)c(C)cc21 the AC50 was 3.98 µM (active).
For COc1cccc(-c2cncnc2NCCc2c[nH]c3ccc(OC)cc23)c1, the AC50 was 0.501 µM (active).
In the case of CCOC(=O)c1oc2ccccc2c1NC(=O)c1cc(OC)cc(OC)c1, the AC50 is reported as 7.94 µM (active).
With O=C(OCc1ccccc1)/C(=C/c1ccc(Cl)cc1)NC(=O)c1ccccc1Cl the AC50 was 0.178 µM (active).
For COC(=O)[C@@]1(Cc2ccccc2)[C@H]2c3cc(C(=O)N4CCCC4)n(Cc4cccc5ccccc45)c3C[C@H]2CN1C(=O)c1ccccc1, the AC50 was 1.58 µM (active).
COc1cccc(NC(=O)c2oc3ccccc3c2NC(=O)c2ccc3c(c2)OCO3)c1 was tested, and the AC50 was 1.78 µM (active).
In the case of CN(C)CCNC(=O)C(C(=O)c1ccc(F)cc1)n1ccccc1=O (stereo not given), the “activity, negative = inhibition” value is reported as 3.86% (inactive).
CC(C)C(=O)NCCn1ccc2ccccc21 was tested, and the AC50 was 12.6 µM (active).
In the case of COc1cc(/C=C\c2ccc(OC)cc2OC)cc(OC)c1, the AC50 is reported as 15.8 µM (active).
With COCCn1c(=O)c(-c2cn(C)c3ccccc23)nc2cnc(N3CCNCC3)nc21 the AC50 was 25.1 µM (active).
For CNC(=O)c1c(I)c(C(=O)NCC(=O)Nc2c(I)c(C(=O)O)c(I)c(C(=O)NCCO)c2I)c(I)c(N(C)C(C)=O)c1I, the “activity, negative = inhibition” value was -1.74% [at 25.6 µM] (inactive).
For CNc1nc(C)cc(C)c1S(=O)(=O)c1ccc(C)cc1, the AC50 was 4.47 µM (active).
For Oc1ccc(Cc2nccc3cc(O)c(O)cc23)cc1O, the activity, negative = inhibition was -11.6% [at 11.4 µM] (inactive).
With CCOC(=O)Nc1ccc(C)cc1NC(=O)OCC the activity, negative = inhibition was 4.11% [at 2.29 µM] (inactive).
For COc1cc(O)oc1C=Nc1ccc(C(F)(F)F)cc1, the AC50 was 8.91 µM (active).
With CC(C)=C[C@H]1[C@@H](C(=O)Oc2ccccc2C(C)C)C1(C)C the activity, negative = inhibition was -13.1% [at 11.4 µM] (inactive).
For O=C(NCCO)c1cc2c(s1)CCC2, the “activity, negative = inhibition” value was -2.01% (inactive).
In the case of Cc1nc2c3cnn(-c4ccc(C)c(C)c4)c3ncn2n1, the AC50 is reported as 17.8 µM (active).
Cc1noc(C)c1C(=O)N1CCC2(CCN(Cc3nccs3)CC2)CC1 was tested, and the “activity, negative = inhibition” value was -15.6% (inactive).
In the case of C=C1CCO[C@@]2([C@H](O)[C@@](C)(O)CO)NC(=O)[C@]1(O)NC2=O, the “activity, negative = inhibition” value is reported as -2.69% [at 11.4 µM] (inactive).
CCS(=O)(=O)N1CCC(C(=O)NCc2ccco2)CC1 was tested, and the “activity, negative = inhibition” value was 3.51% (inactive).
With Cc1nc2ccccc2nc1-c1ccc(N=[N+]([O-])c2ccc(-c3nc4ccccc4nc3C)cc2)cc1 the activity, negative = inhibition was 3.4% [at 11.4 µM] (inactive).
For CCCS(=O)(=O)N1CCCC(C(=O)NCCCOCC)C1 (stereo not given), the “activity, negative = inhibition” value was -4.59% (inactive).
For NC(=O)OCC(COC(N)=O)c1ccccc1, the “activity, negative = inhibition” value was -10.4% (inactive).
In the case of COc1cccc(N=Cc2c[nH][nH]c2=O)c1, the AC50 is reported as 14.1 µM (active).
For CCOc1ccc(NC(=S)N(Cc2ccc(N(C)C)cc2)Cc2ccco2)cc1, the AC50 was 7.08 µM (active).
In the case of CC(Cc1ccccc1)C(=O)NCc1ccccn1 (stereo not given), the “activity, negative = inhibition” value is reported as -42.9% (inactive).
For CCNc1ncc2nc(CCc3ccccc3)c(=O)n(-c3ccccc3)c2n1, the AC50 was 5.01 µM (active).
In the case of CCN(CC)C[C@@H](O)CN1CCCCc2nc(C)c(C)cc21, the “activity, negative = inhibition” value is reported as -14.9% [at 11.4 µM] (inactive).
With CC1CN(C(=O)CN2C(=O)NC3(CCCCCC3)C2=O)CC(C)O1 (stereo not given) the “activity, negative = inhibition” value was 25.3% (inactive).
For NCCSc1nc2ccccc2s1, the AC50 was 3.16 µM (active).
COc1nc(N)nc2c1ncn2[C@@H]1C[C@H](O)[C@@H](CO)O1 was tested, and the activity, negative = inhibition was -13.7% [at 11.4 µM] (inactive).
O=C1CCCC=C1[C@@H](O)CCOC(c1ccccc1)(c1ccccc1)c1ccccc1 was tested, and the activity, negative = inhibition was -80.3% [at 11.4 µM] (inactive).
For FC(F)(F)c1ccc(N2CCOCC2)c(Nc2nc3ccccc3n3cnnc23)c1, the AC50 was 22.4 µM (active).
With COc1ccc(C[C@@H]2C(=O)N[C@H](C)C(=O)N(C)[C@@H]3Cc4ccc(cc4)Oc4cc(ccc4O)C[C@H](C(=O)N[C@@H](C)C(=O)N[C@H](C)C(=O)N2C)N(C)C3=O)cc1 the AC50 was 3.98 µM (active).
In the case of O=C(COc1cccc(NC(=O)c2cccc([N+](=O)[O-])c2)c1)c1ccc(Br)cc1, the “activity, negative = inhibition” value is reported as 25.1% (inactive).
